Bioassay records from PubChem BioAssay.
Vif-A3F inh: qHTS for Inhibitors of Vif-A3F Interactions: qHTS. HeLa A3F-eYFP + Vif (tagged APOBEC3F with the HIV-1 protein that degrades it), YFP fluorescence increase. Potency, µM (titrated, usually from 46.1 µM), without a hit: at the highest dose activity, negative = active. hit rate 0.2% among 390,000; further: % of control where 0% means no effect; nearly all actives have a fitted effect of over 65% in size
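HeLa cells stably expressing Vif plus C-terminally eYFP-tagged A3F were seeded, incubated overnight at 37 deg C, dosed with compound, incubated overnight again at 37 deg C. Yellow fluorescence (Ex 488/Em 500-530) reported blocked Vif-mediated A3F-eYFP degradation.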
Epigenetic derep: Quantitative High-Throughput Screen for Regulators of Epigenetic Control | Potency, µM (doses to about 53.9 µM), without a hit: at the highest dose GFP activation, most hits filed as activators | murine LDR cells, GFP reporter derepression, 30 h | hit rate 0.2% among 280,000; further: % of control where 0% means no effect; nearly all actives have a fitted effect of over 60% in size
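Reporter derepression read as number of fluorescent GFP-positive objects, 20-120 um in size, counted by laser-scanning cytometer. Mouse LDR line with an epigenetically silenced CMV-GFP locus; compound incubation 30 h, 37 C.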
Vif-A3G inh: qHTS for Inhibitors of Vif-A3G Interactions: qHTS; DNA dC->dU-editing enzyme APOBEC-3G (Homo sapiens), Q9HC16; hit rate 0.076% among 410,000; Potency, µM (titrated, usually from 46.1 µM), for the others: at the top dose activity, negative = active, most hits filed as inhibitors; HeLa A3G-eYFP + Vif (tagged APOBEC3G with the HIV-1 protein that degrades it), YFP fluorescence, overnight; further: on the % scale 0 is the no-effect control and ±100 the full control effect; nearly all actives have a fitted effect of over 60% in size
Target sequence (Q9HC16 whole entry, looked up): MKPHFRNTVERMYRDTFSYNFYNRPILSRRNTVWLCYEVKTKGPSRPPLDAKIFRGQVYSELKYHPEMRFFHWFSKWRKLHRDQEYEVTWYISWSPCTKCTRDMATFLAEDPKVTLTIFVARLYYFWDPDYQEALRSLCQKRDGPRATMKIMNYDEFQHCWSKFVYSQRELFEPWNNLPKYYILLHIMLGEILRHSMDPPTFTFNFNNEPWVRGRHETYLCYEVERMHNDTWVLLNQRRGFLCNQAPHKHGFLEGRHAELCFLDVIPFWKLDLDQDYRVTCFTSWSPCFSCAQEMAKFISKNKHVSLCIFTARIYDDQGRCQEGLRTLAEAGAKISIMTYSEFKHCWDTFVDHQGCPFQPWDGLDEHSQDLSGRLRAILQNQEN
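Read-out is eYFP fluorescence (Ex 488/Em 500-530) from Vif-expressing HeLa A3G-eYFP cells; more signal means A3G escaped Vif-mediated degradation. Cells plated overnight, compound pinned in, incubated overnight at 37 deg C.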
PINK1 expr mod: A Quantitative High throughput Screen to Identify Chemical Modulators of PINK1 Expression; PINK1 immunofluorescence, high-content cytometry, 24 h; Potency, µM (series often up to 76.6 µM), for the others: at the highest dose activation (PINK1 increase), usual class: activators; hit rate 0.2% among 410,000; AID 624263, 2012; active means well fitted activation curve with a large enough effect; inconclusive means small, poorly fitted or top-dose-only effect; cell line not stated here; further: % of control where 0% means no effect; nearly all actives have a fitted effect of over 65% in size
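PINK1 protein, normally rapidly degraded, was detected by immunofluorescence after 24 hour compound treatment of a stable cell line. Titration data (5 concentrations) came from laser-scanning cytometry, with CCCP-treated wells as controls.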
Numbers without * were called inactive; [ ] = another dose, or the depositor's remark. Sampled rows, rich in hits. Any-hit rate of the full collection: about 0.52%. Unless noted, the call rests on the fitted dose curve; in most records, active means well fitted curve in the direction sought with a large enough effect; inconclusive means small, poorly fitted or top-dose-only effect, or another doubt; inactive means no such curve, though single readings can be large; an effect the other way counts as inactive or inconclusive. Potency means the concentration at half of the fitted maximal effect.

Results for c1coc(-c2ccccc2CN2CCOc3ccc(CN4CCOCC4)cc3C2)c1 ?
PINK1 expr mod: 0.9%

What do the screens show for `O=C(CCN1C(=O)/C(=C/C=C/c2ccccc2)SC1=S)Nc1cccnc1`?
Vif-A3F inh: -5.4%; Epigenetic derep: 2.0%; Vif-A3G inh: -16.7%; PINK1 expr mod: 2.8%

What do the screens show for `C=CC(=O)N1CCC[C@@H](n2nc(-c3ccc(Oc4ccccc4)cc3)c3c(N)ncnc32)C1`?
Vif-A3G inh: -3.3%[92.2 µM]; PINK1 expr mod: -1.2%[153 µM]

What do the screens show for `Nc1c(C(=O)Nc2ccccc2)sc2nc3c(cc12)CN(Cc1ccccc1)CC3`?
Vif-A3F inh: inconclusive; Epigenetic derep: 5.6%; Vif-A3G inh: -16.2%; PINK1 expr mod: 22.2%

Results for CCNc1ncc2nc(-c3cn(C)c4ccccc34)c(=O)n(-c3ccc(OC)cc3)c2n1 ?
PINK1 expr mod: 28.2µM*

What do the screens show for `CC(=O)c1sc2nc(-c3cccs3)cc(C(F)(F)F)c2c1N`?
Vif-A3F inh: 5.01µM*; Epigenetic derep: 15.8µM*; Vif-A3G inh: inconclusive; PINK1 expr mod: inconclusive

Results for CCn1cc(CNC(=O)c2cc(-c3ccc(C)cc3)nc3ccc(Br)cc23)c(C)n1 ?
Vif-A3F inh: inconclusive; Epigenetic derep: 15.8µM*; Vif-A3G inh: -21.5%; PINK1 expr mod: -0.5%

Results for CCCCC(=O)N/N=C/c1ccc(-c2ccc([N+](=O)[O-])cc2)o1 ?
Vif-A3F inh: -1.6%; Epigenetic derep: -1.2%; Vif-A3G inh: -2.7%; PINK1 expr mod: 7.9%

What do the screens show for `Cc1cc(N=Cc2c(O)n(-c3ccc4c(c3)OCO4)c(=O)c3ccccc23)ccn1`?
Vif-A3F inh: 25.1µM*; Epigenetic derep: inconclusive; Vif-A3G inh: inconclusive; PINK1 expr mod: -2.8%

How did CC(C)(C)NC(=S)N/N=C\c1ccc(-c2ccc([N+](=O)[O-])cc2)o1 do in these assays?
Vif-A3F inh: 25.1µM*; Epigenetic derep: 12.6µM*; Vif-A3G inh: 10µM*; PINK1 expr mod: 10.1%

How did CCCS(=O)(=O)NCc1c(C)ncc2c1CCN(C(=O)c1cccc(Cl)c1F)C2 do in these assays?
PINK1 expr mod: -0.2%

How did COC(=O)c1ccccc1SC(CC(=O)c1ccccc1)c1ccc(F)cc1 (stereo unspecified) do in these assays?
Vif-A3F inh: -6.0%; Epigenetic derep: 22.4µM*; Vif-A3G inh: -6.9%; PINK1 expr mod: -3.4%

Results for COCCN(CCOC)Cc1c(O)ccc2c1O/C(=C\c1ccc(C)o1)C2=O ?
Vif-A3F inh: 25.1µM*; Vif-A3G inh: -0.7%; PINK1 expr mod: 0.7%

How did Cc1cnc(C)c(-c2ccc(F)c3c2OC(CNC(=O)Cc2c(C)[nH]c4ccccc24)C3)n1 (stereo unspecified) do in these assays?
PINK1 expr mod: 0.2%

What do the screens show for `CCN(CC)Cc1c(O)ccc2c1O/C(=C\C=C\c1ccccc1)C2=O`?
Vif-A3F inh: inconclusive; Epigenetic derep: -1.1%; Vif-A3G inh: -3.9%; PINK1 expr mod: 0.9%

What do the screens show for `COc1ccc(C)cc1NC(=O)N1CCN(c2nnc(C)c3c(C)n(-c4ccccc4)nc23)CC1`?
Epigenetic derep: 4.0%; PINK1 expr mod: 28.2µM*

What do the screens show for `O=C(Nc1ccccc1Cc1ccccc1)c1ccccc1NS(=O)(=O)c1ccc(Cl)s1`?
Vif-A3F inh: -12.8%; Epigenetic derep: -1.0%; Vif-A3G inh: 3.6%; PINK1 expr mod: 11.2µM*

What do the screens show for `NC(=O)C1CCCN(Cc2ccc3c(c2)CN(Cc2cn[nH]c2-c2ccc(F)cc2)CCO3)C1` (stereo unspecified)?
PINK1 expr mod: -0.8%

What do the screens show for `NC(=O)CC(NC(=O)Cc1ccc(Br)cc1)c1ccc(NCC2CC2)c([N+](=O)[O-])c1` (stereo unspecified)?
Vif-A3F inh: 4.6%; Epigenetic derep: -3.1%; Vif-A3G inh: -15.7%; PINK1 expr mod: 0.3%

Results for Cc1cc2nc3c(=O)n(C4CCCCC4)c(=O)[nH]c3nc2cc1N ?
Vif-A3F inh: 11.2µM*; Epigenetic derep: 0.9%; Vif-A3G inh: 8.91µM*; PINK1 expr mod: 14.1µM*

What do the screens show for `O=C(O)c1ccc(N/N=C/c2ccc(-c3cccc(Cl)c3)o2)cc1`?
Vif-A3F inh: 3.0%; Epigenetic derep: 8.1%; Vif-A3G inh: -25.2%; PINK1 expr mod: inconclusive

What do the screens show for `CO[C@H]1[C@H](NC(=O)c2ccco2)c2ccccc2C12CCN(Cc1cnn(-c3ccccc3)c1)CC2`?
PINK1 expr mod: -0.1%

What do the screens show for `CC1=CN2C(=N)/C(=C/c3ccc([N+](=O)[O-])o3)C(=O)N=C2S1`?
Vif-A3F inh: inconclusive; Epigenetic derep: inconclusive; Vif-A3G inh: 22.4µM*; PINK1 expr mod: inconclusive

How did CCOC(=O)c1c(NC(=O)CSc2ncccn2)sc2c1CC(C)(C)NC2(C)C do in these assays?
Vif-A3F inh: 2.0%; Vif-A3G inh: 0.8%; PINK1 expr mod: 0.5%

How did COc1cc(/C=C(\C#N)c2nc3ccccc3[nH]2)ccc1OCc1ccc(F)cc1 do in these assays?
Vif-A3F inh: -18.8%; Epigenetic derep: inconclusive; Vif-A3G inh: inconclusive; PINK1 expr mod: 7.4%

How did O=C(CN1C(=O)c2cccc3cccc1c23)Nc1ccc(S(=O)(=O)N2CCOCC2)cc1 do in these assays?
Vif-A3F inh: -8.5%; Epigenetic derep: -1.2%; Vif-A3G inh: 0.1%; PINK1 expr mod: 3.9%

What do the screens show for `Cn1ccnc1Sc1nc2ccccc2nc1NS(=O)(=O)c1ccccc1`?
Vif-A3F inh: 25.1µM*; Epigenetic derep: 6.6%; Vif-A3G inh: -13.3%; PINK1 expr mod: -2.4%[38.3 µM]

Results for Cc1cc(C(=O)NCCCn2ccnc2)cs1 ?
Vif-A3F inh: -3.6%; Epigenetic derep: -1.1%; Vif-A3G inh: 0.2%; PINK1 expr mod: 10µM*

What do the screens show for `CC(C)N1CCc2c(sc(NC(=O)c3ccc(S(=O)(=O)N4CCOCC4)cc3)c2C#N)C1`?
Vif-A3F inh: 12.6µM*; Epigenetic derep: 3.8%; Vif-A3G inh: -23.2%; PINK1 expr mod: 1.8%

Results for CC(=O)c1ccccc1C(=O)NCC1Cc2cccc(-c3cccnc3)c2O1 (stereo unspecified) ?
PINK1 expr mod: 0.7%

How did CCN1CCc2c(sc(NC(=O)c3ccc(S(=O)(=O)N(C)c4ccccc4)cc3)c2C(=O)NC)C1 do in these assays?
Vif-A3F inh: 11.2µM*; Vif-A3G inh: inconclusive; PINK1 expr mod: 1.0%

What do the screens show for `CC[n+]1c(/C=C/Nc2ccccc2)oc2ccc(OC)cc21`?
Vif-A3F inh: 5.62µM*; Epigenetic derep: 12.6µM*; Vif-A3G inh: inconclusive; PINK1 expr mod: 2.0%

What do the screens show for `COc1cccc(-c2nc3cc(SC)ccc3cc2CN(C(=O)c2csc(C)n2)C2CC2)c1`?
PINK1 expr mod: 0.7%

How did COc1ccc(CCNC(=O)c2ccc(Cn3c(SCC(=O)NCCC(C)C)nc4cc5c(cc4c3=O)OCO5)cc2)cc1OC do in these assays?
Vif-A3F inh: 7.1%; Epigenetic derep: -1.3%; Vif-A3G inh: 5.4%; PINK1 expr mod: -1.2%

How did COc1cnc(-c2ccccn2)nc1Oc1ccccc1Cl do in these assays?
Vif-A3F inh: 1.6%; Epigenetic derep: 2.1%; Vif-A3G inh: 1.6%; PINK1 expr mod: 0.5%

How did COc1ccc(-c2cc(C(F)(F)F)c3c(N)c(C(=O)NCCSC)sc3n2)cc1 do in these assays?
Vif-A3F inh: inconclusive; Vif-A3G inh: inconclusive; PINK1 expr mod: 29.8%
